Compound activity (PubChem BioAssay)
SRC2 inh: inhibits human steroid receptor coactivator 2; AID 651957; inhibition, % at 9 µM; Q15596; HEK293 GAL4-SRC2 luciferase reporter, luminescence; actives 0.17% (n = 370,000);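 active means inhibition above the mean inhibition of all tested compounds plus 3 SD, set per campaign, cut at about 52% in these data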;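 further: 0% = DMSO treated cells and 100% = cells given Gossypol at 36 µM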
LRH-1 inv ag: NR5A2 inverse agonism in reporter assay. O00482. HEK293T StAR-luciferase reporter, LRH-1 transfected, 24 h. inhibition, % at 3.6 µM. actives 0.13% (n = 360,000);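 active means inhibition above the mean inhibition of all tested compounds plus 3 SD, cut at about 73% in these data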;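 further: 0% = DMSO wells and 100% = reporter-only cells lacking LRH-1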
Target sequence (O00482 whole entry, looked up): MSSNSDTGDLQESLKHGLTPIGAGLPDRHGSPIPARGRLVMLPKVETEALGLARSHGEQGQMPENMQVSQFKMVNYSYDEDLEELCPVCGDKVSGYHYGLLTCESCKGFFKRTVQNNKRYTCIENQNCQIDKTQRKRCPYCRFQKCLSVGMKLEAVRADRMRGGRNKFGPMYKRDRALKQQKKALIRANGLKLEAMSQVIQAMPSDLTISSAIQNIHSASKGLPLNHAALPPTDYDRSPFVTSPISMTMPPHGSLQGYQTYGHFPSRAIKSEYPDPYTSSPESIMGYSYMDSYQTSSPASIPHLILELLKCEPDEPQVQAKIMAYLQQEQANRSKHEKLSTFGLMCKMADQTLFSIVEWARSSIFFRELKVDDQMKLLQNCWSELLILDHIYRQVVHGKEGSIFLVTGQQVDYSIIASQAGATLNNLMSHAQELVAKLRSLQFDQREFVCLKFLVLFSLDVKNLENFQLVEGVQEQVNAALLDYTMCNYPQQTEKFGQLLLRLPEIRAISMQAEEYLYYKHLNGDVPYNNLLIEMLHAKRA
SRC1 inh: inhibits human SRC1 coactivator. Q15788. HEK293 GAL4-SRC1 luciferase reporter, luminescence. AID 588354. inhibition, % at 3.6 µM. actives 0.12% (n = 360,000);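 active means inhibition above the campaign mean plus 3 SD, with each screening campaign given its own cutoff, cut at about 60% in these data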;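 further: 0% = DMSO treated cells and 100% = gossypol at 36 µM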
Gli-Sufu block: blocks Gli-Sufu signaling in a luciferase reporter; Sufu-KO-LIGHT fibroblasts, Gli luciferase reporter luminescence; actives 0.74% (n = 340,000); inhibition, % at 5 µM;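 active means inhibition above about 55%, limit read from the data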;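 further: 0% = DMSO-treated cells and 100% = wells with medium but no cells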
NCOA3 inh: human NCOA3 inhibition. actives 0.17% (n = 360,000). HEK293 GAL4-SRC3 luciferase reporter, luminescence. inhibition, % at 3.6 µM. Q9Y6Q9;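 active means inhibition above a per-campaign cutoff, the mean of all compounds plus 3 SD, cut at about 60% in these data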;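 further: 0% = DMSO-treated cells and 100% = gossypol-treated cells at 36 µM; higher means less SRC3-driven luciferase light from the GAL4 reporter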
COUP-TFII inh: blocks human COUP-TFII nuclear receptor; HEK293T NGFI-A luciferase reporter, luminescence; inhibition, % at 8.6 µM; actives 0.7% (n = 370,000); AID 686940;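 active means inhibition above a per-plate cutoff, mean inhibition of test wells between control levels plus 3 SD, cut at about 38% in these data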;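 further: cells cotransfected with COUP-TFII expression vector driving the NGFI-A reporter; 0% = median of COUP-TF2 test wells and 100% = reporter-only cells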
Gli antag conf: Gli-SUFU antagonism confirmation, single concentration; shares compounds with Gli-Sufu block; Sufu-KO-LIGHT cells, Gli luciferase reporter, luminescence; inhibition, % at 5 µM; actives 40% (n = 2,500); AID 602428;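 active means mean inhibition at 5 µM reaching about 45%, limit read from the data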;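 further: plate controls were DMSO-treated cells for no effect and wells lacking cells for full effect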
SufuKO cytotox: cytotoxic in Gli-SUFU antagonist counter-screen; shares compounds with Gli-Sufu block; Sufu-KO-LIGHT cells cytotoxicity, ATP luminescence; cytotoxicity, % at 5 µM; actives 32% (n = 2,500); AID 651994;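 active means mean cytotoxicity at 5 µM above about 25%, limit read from the data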;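 further: cells exposed to compound overnight for roughly 16 to 18 hours; plate controls were DMSO wells with cells for no effect and medium without cells for full effect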
Wnt3a counter: Wnt3a reporter inhibition counter-screen; shares compounds with Gli-Sufu block; Wnt-LIGHT cells, Wnt3a-driven luciferase reporter, luminescence; inhibition, % at 6.25 µM; actives 20% (n = 2,500); AID 651995;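 active means mean inhibition above about 25%, limit read from the data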
VP16 Luc counter: inhibits VP16 reporter, flagging COUP-TFII antagonist hits | shares compounds with COUP-TFII inh | HEK293 Gal4-VP16 luciferase reporter, luminescence | inhibition, % at 8.5 µM | actives 25% (n = 2,500); in the data active means inhibition above about 13%
COUP-TFII conf: COUP-TFII (NR2F2) inhibition, confirmation assay; AID 687008; inhibition, % at 8.5 µM; HEK293 NGFI-A luciferase reporter, luminescence; shares compounds with COUP-TFII inh; actives 45% (n = 2,500);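 active means mean inhibition over three repeats above a set limit taken from the earlier primary screen, cut at about 38% in these data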;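 further: 100% = cells given the luciferase reporter alone without the COUP-TF2 vector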
* marks the source's active call; other numbers are inactive results. Sampled rows, rich in hits. Any-hit rate of the full collection: about 1.3%.

How did C/C(=N\Nc1cccc2ccccc12)c1c(O)n(Cc2ccccc2)c(=O)[nH]c1=O do in these assays?
SRC2 inh: 17; LRH-1 inv ag: -7; SRC1 inh: -20; Gli-Sufu block: 57*; NCOA3 inh: -1; COUP-TFII inh: -4; Gli antag conf: 18; SufuKO cytotox: 12; Wnt3a counter: -7

What do the screens show for `Fc1ccc(C[n+]2c(-c3ccccc3)cc(-c3ccccc3)cc2-c2ccccc2)cc1`?
SRC2 inh: -4; Gli-Sufu block: 43; COUP-TFII inh: 23

How did ClCCN1CCSCC1 do in these assays?
SRC2 inh: -20; LRH-1 inv ag: 4; SRC1 inh: 0; Gli-Sufu block: 6; NCOA3 inh: -3; COUP-TFII inh: 9

How did COc1cc2c(cc1OC)[C@@H]1C(=O)c3ccc4c(c3O[C@@H]1CO2)C[C@H](C(C)C)O4 do in these assays?
SRC2 inh: 24; LRH-1 inv ag: 45; SRC1 inh: 10; Gli-Sufu block: 83*; NCOA3 inh: 20; COUP-TFII inh: 67*; Gli antag conf: 85*; SufuKO cytotox: 42*; Wnt3a counter: 53*; VP16 Luc counter: 3; COUP-TFII conf: 63*

Results for CC[C@@H](O)C[C@H]1CCC[C@@]2(C[C@@H]3OC(=O)/C=C/[C@@](C)(O)[C@@H](O)[C@H](C)[C@@H](O)[C@H](OC4CCC(N(C)C)C(C)O4)[C@@H](O)[C@](C)(O)CCCCC/C=C/[C@@H]4CC(C)(C)O[C@@]4(O)C[C@H](O2)[C@H]3C)O1 (some centres not stated) ?
SRC2 inh: -17; LRH-1 inv ag: 92*; SRC1 inh: 69*; Gli-Sufu block: 89*; NCOA3 inh: 73*; COUP-TFII inh: 80*; Gli antag conf: 89*; SufuKO cytotox: 20; Wnt3a counter: 22; VP16 Luc counter: 3; COUP-TFII conf: 73*

How did CCn1c(P(C)(=O)O)nc2ccccc21 do in these assays?
SRC2 inh: -5; LRH-1 inv ag: 1; SRC1 inh: -38; Gli-Sufu block: 3; NCOA3 inh: -11; COUP-TFII inh: 7

Results for COC1=C(OC)[C@]23CCc4ccc(OC)c(OC)c4[C@]2(CCN3C)CC1=O ?
SRC2 inh: -14; LRH-1 inv ag: 12; SRC1 inh: -24; Gli-Sufu block: 5; NCOA3 inh: 4; COUP-TFII inh: 13

Results for O=C(c1ccc(C(F)(F)F)cc1)C1CCCN(Cc2ccncc2)C1 (configuration not stated) ?
SRC2 inh: 22; LRH-1 inv ag: 21; SRC1 inh: -6; Gli-Sufu block: 56*; NCOA3 inh: 20; COUP-TFII inh: 46*; Gli antag conf: 38; SufuKO cytotox: 21; Wnt3a counter: -5; VP16 Luc counter: 7; COUP-TFII conf: 18

Results for COC(=O)C1=C(c2ccc(OC(F)(F)F)cc2)C[C@@H]2CC[C@H]1N2C(=O)NCc1cccc2ccccc12 ?
SRC2 inh: 12; LRH-1 inv ag: -5; SRC1 inh: 15; Gli-Sufu block: 12; NCOA3 inh: 21; COUP-TFII inh: 3

How did C[C@@H]1CC[C@H]2[C@@H](C)C(=O)O[C@@H]3O[C@@]4(C)CC[C@@H]1[C@]32OO4 do in these assays?
SRC2 inh: 9; LRH-1 inv ag: 23; SRC1 inh: 6; Gli-Sufu block: 15; NCOA3 inh: -2; COUP-TFII inh: 2

How did CCSC(=O)N1CCCCCC1 do in these assays?
SRC2 inh: 4; LRH-1 inv ag: 7; SRC1 inh: -26; Gli-Sufu block: -3; NCOA3 inh: 9; COUP-TFII inh: -5

Results for Cc1cc(-c2ccccc2)cc(-c2ccccc2)[n+]1CCc1ccccc1 ?
SRC2 inh: 17; LRH-1 inv ag: 63; SRC1 inh: 39; Gli-Sufu block: 92*; NCOA3 inh: 57; COUP-TFII inh: 38*; Gli antag conf: 92*; SufuKO cytotox: 48*; Wnt3a counter: 73*; VP16 Luc counter: 15*; COUP-TFII conf: 26

What do the screens show for `CCC(C)n1c(O)c(C=NCc2cccnc2)c(=O)[nH]c1=S` (configuration not stated)?
SRC2 inh: -36; LRH-1 inv ag: 5; SRC1 inh: 4; Gli-Sufu block: 6; NCOA3 inh: 6; COUP-TFII inh: 10

Results for COC(=O)C12OCC34C(CC5C(C)=C(O)C(=O)CC5(C)C3C(O)C1O)OC(=O)C(OC(=O)/C=C(\C)C(C)C)C24 (configuration not stated) ?
SRC2 inh: 74*; LRH-1 inv ag: 98*; SRC1 inh: 96*; Gli-Sufu block: 88*; NCOA3 inh: 94*; COUP-TFII inh: 94*; VP16 Luc counter: 20*; COUP-TFII conf: 88*

Results for C[C@@H]1O[C@@H](O[C@H]2C[C@@H](O)[C@]3(CO)[C@H]4[C@H](O)C[C@]5(C)[C@@H](C6COC(=O)C6)CC[C@]5(O)[C@@H]4CC[C@]3(O)C2)[C@H](O)[C@H](O)[C@H]1O (some centres not stated) ?
SRC2 inh: 19; LRH-1 inv ag: 99*; SRC1 inh: 69*; Gli-Sufu block: 2; NCOA3 inh: 57; COUP-TFII inh: 68*; VP16 Luc counter: 21*; COUP-TFII conf: 59*

What do the screens show for `CCC(C)NC(=O)CCC(=O)OC1O[C@H]2OC3(C)CC[C@H]4[C@H](C)CCC(C1C)C24OO3` (some centres not stated)?
SRC2 inh: 10; LRH-1 inv ag: 91*; SRC1 inh: 62*; Gli-Sufu block: 79*; NCOA3 inh: 77*; COUP-TFII inh: 51*; Gli antag conf: 84*; SufuKO cytotox: 22; Wnt3a counter: 25*; VP16 Luc counter: 12; COUP-TFII conf: 49*

What do the screens show for `O=C1CN=C(c2ccccc2)c2oc3ccc(Br)cc3c2N1`?
SRC2 inh: -32; LRH-1 inv ag: -42; SRC1 inh: -1; Gli-Sufu block: 3; NCOA3 inh: -4; COUP-TFII inh: 1
